Screening results from PubChem.
Shown is part of a subset that was picked to be rich in hits.
TTR transcr act: TTR transcription activators in neuroblastoma reporter cells, primary screen, cell-based, luminescence, SH-SY5Y, TTR promoter Gaussia luciferase; 100% = recombinant luciferase protein wells; activation, % at 16.7 µM; 92,000 tested, 1.3% active;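 active means activation above the mean of all tested compounds plus 3 SD, cut at about 9.5% in these data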;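 further: cells exposed to compounds for one day before reading; 0% = median of all test compound wells on the plate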
TTR inh HuH7: TTR promoter reporter inhibitors in hepatoma cells, counter-screen for TTR transcription activator project, cell-based, luminescence, HuH7 hepatoma; HuH7 TTR promoter-Gaussia luciferase reporter; shares compounds with TTR transcr act; 1,100 tested, 4% active; inhibition, % at 16.7 µM;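 active means average inhibition above the solvent-only control wells' mean plus 3 SD, cut at about 15% in these data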;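 further: 0% = cells with DMSO only and 100% = cells with inhibitor control FD; inhibitors lower well luminescence so higher value means more inhibition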
TTR act confirm: TTR transcription activators, retest, confirmation, cell-based, luminescence, SH-SY5Y, triplicate; shares compounds with TTR transcr act; SHSY5Y TTR promoter Gaussia luciferase; 100% = purified Lucia enzyme wells, no cells; activation, % at 16.7 µM; 1,100 tested, under 10 active; AID 1117280, 2014;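 active means mean activation above a set limit taken from the earlier primary screen, cut at about 11% in these data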;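 further: 0% = DMSO-treated cells and 100% = recombinant Lucia luciferase without cells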
Numbers without * were called inactive.

SMILES	TTR transcr act	others
Cc1cc(C(=O)NCCCN2CCOCC2)n(-c2ccccc2)n1	17.5*	TTR inh HuH7=-3.2;TTR act confirm=0.0
O=C(NC(=S)N1CCOCC1)C12CCC3CC(CC(C3)C1)C2	2.5
CC(=O)Nc1ccc(S(=O)(=O)Nc2ccc3ccccc3n2)cc1	-1.5
Cc1cc2nc(-c3ccccc3)c(CC3CCCCC3)n2c(C)c1Br	22.5*	TTR inh HuH7=-8.1;TTR act confirm=0.7
Brc1ccc(-c2c(-c3ccsc3)sc3ccccc23)cn1	-1.5
O=C(COC(=O)c1ccc(Cl)nc1)Nc1ccc(S(=O)(=O)N2CCCC2)cc1	20.0*	TTR inh HuH7=-0.6;TTR act confirm=-0.8
COC(=O)c1ccc(Cn2ccc3ccc(-c4ccc5ccn(Cc6ccc(OC)cc6)c5c4)cc32)cc1	-1.5
Cc1nc(-c2nnc(SCC(=O)Nc3ccc(Cl)cc3)n2C)cs1	23.4*	TTR inh HuH7=-23.9;TTR act confirm=-0.4
CC1(c2nnnn2Cc2ccccc2)CCC(=O)N1CCOc1ccccc1 (stereo not given)	2.6
CCOC(=O)CN(C(=O)COc1nc(C)cc(C)c1C#N)c1ccc(F)cc1	-0.8
CCN1C(=O)[C@@H]2[C@H](C1=O)[C@@H]1C(=O)Nc3ccccc3C(=O)N1[C@@H]2c1ccc(OC)cc1	10.7*	TTR inh HuH7=-11.7;TTR act confirm=-0.1
COc1ccc(Cl)cc1NC(=O)c1[nH]nc(OC)c1[N+](=O)[O-]	-2.3
C=CC[C@]1(O)C(=O)N(c2ccccc2)c2ccccc21	-0.7
CC(NC(=O)Cn1nc(C(F)(F)F)c2c1CCC2)c1ccccc1 (stereo not given)	-1.2
CCn1nc(NS(=O)(=O)c2ccc(NC(C)=O)cc2)c2cc3ccccc3nc21	0.5
Cc1nc2cc(OC3(C)CCN(Cc4ccc(OC(F)(F)F)cc4)C3)ccc2s1 (stereo not given)	0.3
O=C(NCc1cccc(Cl)c1)NC(=O)c1csc([N+](=O)[O-])c1	11.9*	TTR inh HuH7=-8.5;TTR act confirm=-0.3
Cc1cccc(N2CCN(S(=O)(=O)c3ccc4c(c3)OCCO4)CC2)c1C	0.1
O=C(Cc1n[nH]c(=O)c2ccccc12)Nc1ccc(-c2nnc3n2CCCCC3)cc1	1.3
CCOC(=O)c1cc(C(=O)NN)c(C)nc1C	-1.5
Cc1c(C(=O)N2CCc3ccccc3C2)oc2ccc(S(=O)(=O)N3CCCCCC3)cc12	0.7
OCCC#Cc1c(-c2ccsc2)sc2ccccc12	10.0*	TTR inh HuH7=-8.1;TTR act confirm=-0.8
O=c1[nH]c(=O)n(Cc2ccco2)c2c1C(C(F)(F)F)(C(F)(F)F)N=C(Cc1ccccc1)N2	-3.0
Cc1ccn2cc(-c3ccc(Br)cc3)nc2c1	-2.7
COC(=O)[C@]12C[C@H](CC(=O)NCCc3ccccc3OC)C(=O)N(Cc3cccc4ccccc34)C1=C[C@H](C(C)(C)C)O[C@@H]2C	0.9
SMILES	TTR transcr act	others
COc1ccc(OCC(=O)Nc2ccc(N3CCCCC3)cc2)cc1	1.3
CCN1CCN(c2c(C=O)c(Cl)nc3ccc(OC)cc23)CC1	1.1
O=C(Nc1nnc(C2CC2)s1)c1ccc(S(=O)(=O)c2ccccc2)cc1	16.0*	TTR inh HuH7=6.8;TTR act confirm=-1.4
Cc1ccc(S(=O)(=O)N2CC(O)CC2C(=O)NCc2ccc3c(c2)OCO3)cc1 (stereo not given)	14.5*	TTR inh HuH7=-4.2;TTR act confirm=-0.6
CCOC(=O)c1ccccc1NC(=O)C(C)Oc1ccccc1 (stereo not given)	-1.6
CCOCCOC(=O)COC(=O)c1ccccc1NC(=O)c1ccccc1	12.3*	TTR inh HuH7=-12.0;TTR act confirm=1.5
Cc1cccc(C)c1NC(=O)CSc1nnc(C)n1-c1ccccc1	-1.8
CCN1C(=O)[C@@H]2[C@@H](c3ccc(-c4ccc5c(c4)OCO5)cc3)N3CCCC[C@@]3(C(=O)OC)[C@@H]2C1=O	-2.2
CC(C)CNC(=O)OCc1cn(Cc2ccc(F)cc2F)nn1	-0.2
CCOC(=O)c1cccc(-c2cc(C(C)=O)c3n(c2=O)CCC3)c1	-1.8
N#Cc1cccc(-n2cc(COC(=O)NCCc3ccccc3)nn2)c1	-0.1
CCC1CCc2sc(C(=O)NCC(c3ccccc3OC)N3CCCC3)cc2C1 (stereo not given)	-0.1
O=C1CCC(CCc2nc3ccccc3[nH]2)(c2ccccc2)C(=O)N1 (stereo not given)	21.5*	TTR inh HuH7=7.7;TTR act confirm=3.2
C#CCOCCOCCOCCNc1nc(N2CCN(C(=O)Cn3cc(CCO)nn3)CC2)nc(N2CCN(C(=O)[C@H]([C@@H](C)O)n3cc(CCCCN)nn3)CC2)n1	11.2*	TTR inh HuH7=-8.7;TTR act confirm=0.3
Cc1ccc([C@H](C)NC(=O)C2=C(N)N(S(=O)(=O)c3ccc(C)cc3)C(C(=O)c3ccccc3)C2c2ccccc2Cl)cc1 (stereo not given in full)	1.4
CC(CC(=O)Nc1cccc(F)c1)S(=O)(=O)c1ccc2c(c1)NC(=O)CO2 (stereo not given)	-0.1
Cc1nn(S(=O)(=O)c2ccccc2)c(C)c1S(=O)(=O)N1CCOCC1	0.7
O=C(C[C@H]1C[C@H]2c3cc(NS(=O)(=O)c4ccc(F)cc4)ccc3O[C@H]2[C@H](CO)O1)NCc1ccncc1	0.3
CCOC(=O)Cn1nc2sc3ccccc3n2c(=O)c1=O	2.2
COc1cc2c(=O)n(CC3CCCO3)c(=O)n(CC(=O)Nc3ccc(F)cc3F)c2cc1OC (stereo not given)	0.4
CCc1cc2ccc(C)c(C)c2nc1SCC(=O)NNC(=O)c1ccco1	-1.7
CC(C(=O)NC1CCCCC1)N(Cc1ccc(F)cc1)C(=O)c1snc(C(N)=O)c1N (stereo not given)	2.2
COc1cccc(NC(=O)Nc2nc3ncccn3c2-c2ccc(F)c(F)c2)c1	0.4
CCOc1ccccc1NC(=O)CCC(=O)Nc1ccccc1OCC	1.7
N/C(=N\OC(=O)c1ccc2c(c1)OCO2)c1cccnc1	0.8
SMILES	TTR transcr act	others
CC[C@@]1(c2ccc(C)cc2)C(=O)N(C(=O)OC)N1C(=O)OC	2.5
COC(=O)[C@H](CCSC)NC(=O)NCc1ccccn1	18.6*	TTR inh HuH7=-17.3;TTR act confirm=0.9
CCOC(=O)[C@H]1[C@H]2COc3ccc(C)cc3[C@@H]2N2C(=O)c3cc(OC)c(OC)cc3NC(=O)[C@@]12C	1.2
O=C(NCCN1CCOCC1)c1cc(-c2ccco2)on1	3.0
CS(=O)(=O)c1ccc(Cl)c(NC(=O)C2CCN(S(=O)(=O)c3cccs3)CC2)c1	0.9
CC1=C(C(=O)N2CCCC(N3CCN(c4cccc(C(F)(F)F)c4)CC3)C2)OCCO1 (stereo not given)	11.1*	TTR inh HuH7=-5.7;TTR act confirm=0.0
COc1ccc(-n2cnnc2SCC(=O)NCc2cccs2)cc1	2.7
COc1ccc(Cl)cc1C(=O)NNC(=O)COC(=O)c1cccs1	10.5*	TTR inh HuH7=-5.8;TTR act confirm=-0.5
Cc1occc1CNc1ncnc2ccc(-c3ccc4c(c3)OCO4)cc12	1.9
COc1ccc(NC(=O)CCc2nc(-c3ccccc3F)no2)cc1	9.9*	TTR inh HuH7=-16.6;TTR act confirm=0.1
CCCS(=O)(=O)c1c(S(=O)(=O)CCC)c2c(C)cccn2c1C(=O)N/N=C/c1cc(O)cc(O)c1	-0.2
O=C1CCC(C(=O)Nc2cccc(S(=O)(=O)N3CCOCC3)c2)N1 (stereo not given)	-1.3
Clc1ccc([C@H]2OC[C@@]3(CNCc4ccc5c(c4)OCO5)CS[C@H](c4ccc(Cl)cc4)N23)cc1	0.5
O=C(COC(=O)C12CC3CC(CC(Br)(C3)C1)C2)NNC(=O)c1ccccc1	0.0
O=C(NCCSCc1ccccc1)c1cc(S(=O)(=O)N2CCOCC2)ccc1F	-0.5
CC[C@@H](OP(=O)(O)[C@@H](C)N)C(=O)O	-0.3
COc1ccc(NC(=O)CCCCCN2C(=O)[C@@H]3Cc4ccccc4CN3C2=O)cc1Cl	-2.2
O=C(C[n+]1ccccc1)N/N=C/c1cccc(Cl)c1Cl	-1.7
